Results: PubChem BioAssay (NCATS)
Records with an inconclusive call do not appear. Unmarked numbers belong to inactive results. Active and inactive are the calls of the source. The call rests on the fitted dose curve; in most records, active means well fitted curve in the direction sought with a large enough effect; inconclusive means small, poorly fitted or top-dose-only effect, or another doubt; inactive means no such curve, though single readings can be large or run the other way.

Experiment: qHTS Assay for Identifying Gametocytocidal Compounds (AID 743244);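 on max response: actives lower the fluorescent signal which means gametocytes are killed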
Settings: P. falciparum 3D7 stage III-V gametocytes, alamarBlue, 72 h; max response: active compounds read low
Procedure, shortened: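 Fluorescence at Ex 525/Em 598 nm, recorded 24 h after alamarBlue addition, reports residual metabolic activity of 3D7 gametocytes (stages III–V) following 72 h compound exposure at 37 °C, 5% CO2.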
On the % scale 0 is the no-effect control and ±100 the full control effect; potency means the concentration at half of the fitted maximal effect.

In order of falling max response:
1. CCC(=O)NS(=O)(=O)c1ccc(-c2c(-c3ccccc3)noc2C)cc1  39.9%
2. OCCO[C@@H]1[C@@H](O)[C@H](O)[C@@H](CO)O[C@@H]1O  18.7%
3. CC1(C)S[C@@H]2[C@H](NC(=O)C(N)c3ccccc3)C(=O)N2[C@H]1C(=O)OC1OC(=O)c2ccccc21 (stereo not given in full)  16.4%
4. Nc1nc(N)c2nc(CNc3ccc(C(=O)N[C@@H](CCC(=O)O)C(=O)O)cc3)cnc2n1  13.9%
5. COC(=O)C1=C(C#N)NC(C)=C(C(=O)OC(C)C)C1c1cccc([N+](=O)[O-])c1 (stereo not given)  13.2%
6. CCOC(=O)O[C@]1(C(=O)COC(=O)CC)CC[C@H]2[C@@H]3CCC4=CC(=O)C=C[C@]4(C)[C@H]3[C@@H](O)C[C@@]21C  11.8%
7. O=S(=O)(O)c1ccc2c(N=Nc3ccc(S(=O)(=O)O)c4ccccc34)c(O)c(S(=O)(=O)O)cc2c1  11.5%
8. C[C@H](CCC(=O)O)[C@H]1CC[C@H]2[C@@H]3[C@H](O)C[C@@H]4C[C@H](O)CC[C@]4(C)[C@H]3CC[C@]12C  11%
9. CC(C)(C)C1(O)CCN2CC3c4ccccc4CCc4cccc(c43)C2C1 (stereo not given)  10.9%
10. CC(C(=O)O)c1ccc(N2Cc3ccccc3C2=O)cc1 (stereo not given)  8.38%
11. Cc1ccccc1OCC(O)CNCCOc1ccc(C(N)=O)cc1 (stereo not given)  6.36%
12. Cc1cn([C@H]2C[C@H](O)[C@@H](CO)O2)c(=O)[nH]c1=O  5.37%
13. O=C(O)C[C@H](O)C[C@H](O)/C=C/c1c(C2CC2)nc2ccccc2c1-c1ccc(F)cc1  4.27%
14. CCC(=O)O[C@@H]1CC(=O)O[C@H](C)C/C=C/C=C/[C@H](O)[C@H](C)C[C@H](CC=O)[C@H](O[C@@H]2O[C@H](C)[C@@H](O[C@H]3C[C@@](C)(O)[C@@H](OC(=O)CC)[C@H](C)O3)[C@H](N(C)C)[C@H]2O)[C@H]1OC  4.15%
15. CC[N+](C)(C)Cc1ccccc1Br  2.98%
16. CO/N=C(\C(=O)N[C@@H]1C(=O)N2C(C(=O)O)=C(CSc3cnns3)CS[C@H]12)c1csc(N)n1  2.82%
17. CC[C@@]1(O)C(=O)OCc2c1cc1n(c2=O)Cc2cc3c([N+](=O)[O-])cccc3nc2-1  2.02%
18. COC(=O)CCC(=O)CN  -0.174%
19. COCC(=O)Nc1cc(Sc2ccccc2)ccc1N=C(NC(=O)OC)NC(=O)OC  -1.05%
20. CC(=O)OCC(=O)[C@@]1(O)CC[C@H]2[C@@H]3C[C@H](C)C4=CC(=O)C=C[C@]4(C)[C@H]3[C@@H](O)C[C@@]21C  -1.15%
21. C#C[C@]1(O)CC[C@H]2[C@@H]3CCC4=CCCC[C@@H]4[C@H]3C(=C)C[C@@]21CC  -1.95%
22. C#C[C@]1(O)CC[C@H]2[C@@H]3CCC4=C/C(=N/O)CC[C@@H]4[C@H]3CC[C@@]21CC  -2.15%
23. O=C(Nc1cccc(C(F)(F)F)c1)c1cc(Br)cc(Br)c1O  -2.44%
24. COc1cc([C@@H]2c3cc4c(cc3[C@@H](O[C@@H]3O[C@@H]5CO[C@@H](C)O[C@H]5[C@H](O)[C@H]3O)[C@H]3COC(=O)[C@H]23)OCO4)cc(OC)c1O  -3.58%
25. CCCCC(=O)N(Cc1ccc(-c2ccccc2-c2nn[nH]n2)cc1)[C@@H](C(=O)O)C(C)C  -5.58%
26. OC[C@H]1O[C@@H](n2cnc3c2NC=NC[C@H]3O)C[C@@H]1O  -6.17%
27. O=S(=O)(O)c1cc(O)c2c(N=Nc3ccc(Nc4ccccc4)c4c(S(=O)(=O)O)cccc34)cc(S(=O)(=O)O)cc2c1  -8.84%
28. CC1=C(/C=C/C(C)=C/C=C/C(C)=C/C=C/C=C(C)/C=C/C=C(C)/C=C/C2=C(C)CCCC2(C)C)C(C)(C)CCC1  -12%
29. O=C(O)c1cc(=O)c2c3nc4ccccc4oc-3cc(=O)c2[nH]1  -14.4%

For `C[C@@H]1CCC2[C@@H](C)[C@@H](O)O[C@@H]3O[C@@]4(C)CC[C@@H]1[C@@]23OO4` (stereo not given in full), the Potency was 0.0469 µM (active).
With `CCCCCCCCCCCC[n+]1ccc2ccccc2c1` the Potency was 1.78 µM (active).
For `COc1ccc(C[C@H](N)C(=O)N[C@H]2[C@@H](O)[C@H](n3cnc4c(N(C)C)ncnc43)O[C@@H]2CO)cc1`, the Potency was 1.05 µM (active).
In the case of `CCC1OC(=O)C[C@@H](O)[C@H](C)[C@@H](O[C@@H]2O[C@H](C)C[C@H](N(C)C)[C@H]2O)[C@@H](CC=O)C[C@@H](C)C(=O)/C=C/[C@]2(C)OC2C1C` (stereo not given in full), the Potency was 10 µM (active).
With `C=C(NC(=O)C(=C)NC(=O)c1csc(C2=N[C@@H]3c4csc(n4)[C@H]4NC(=O)c5csc(n5)[C@H]([C@](C)(O)[C@@H](C)O)NC(=O)[C@H]5CSC(=N5)C(=CC)NC(=O)C([C@@H](C)O)NC(=O)c5csc(n5)[C@]3(CC2)NC(=O)[C@H](C)NC(=O)C(=C)NC(=O)[C@H](C)NC(=O)C([C@@H](C)CC)NC2C=Cc3c([C@H](C)O)cc(nc3C2O)C(=O)O[C@@H]4C)n1)C(N)=O` (stereo not given in full) the Potency was 11.2 µM (active).
For `COC(=O)[C@H]1[C@H]2C[C@@H]3c4[nH]c5ccccc5c4CCN3C[C@H]2C[C@@H](OC(=O)c2cc(OC)c(OC)c(OC)c2)[C@@H]1OC`, the Potency was 8.91 µM (active).
